# Legend:
# [1] = test system: Vero E6 infected with SARS-CoV-2; experiment: morphology score (similarity to uninfected cells); higher = more like uninfected cells; conditions: 24 h
# [2] = test system: Vero E6 infected with SARS-CoV-2; experiment: SARS-CoV-2 infection rate relative to infected DMSO; higher = more infection, active = 60 or less; conditions: 24 h
SMILES,morphology score [1],SARS-CoV-2 infection rate [2]
Cc1cccc(-c2[nH]c(C(C)(C)C)nc2-c2ccc3c(c2)OCO3)n1 (10 µM),-0.132,115% (inactive)
"c1ccc2c(Cc3c[nH]c4ccccc34)c[nH]c2c1 [3,3'-diindolylmethane] (10 µM)",0.0838,113% (inactive)
O=C(NC(=O)c1c(F)cccc1Cl)NC1c2ccccc2-c2ccccc21 (10 µM),0.143,102% (inactive)
Cc1cccc(C(C)c2c[nH]cn2)c1C (stereo not given) [medetomidine] (10 µM),-0.0614,102% (inactive)
Cn1c(=O)c2c(ncn2CC2OCCO2)n(C)c1=O [doxofylline] (10 µM),-0.118,106% (inactive)

# — the supplement of paper PMC13380429
